Results reported in PubChem BioAssay (Tox21).
Values joined by “and” are separate entries in the source; they are usually repeats but may differ in a detail not shown here. Identical values can stand only once. Inconclusive results are not listed. A call without a number means that no potency is given here. The source holds several records for some structures; these can differ, active in one and inactive in another. Active and inactive are the calls of the source. Unless noted, the call rests on the fitted dose curve.

Tests used:
[1] = Nuclear factor erythroid 2-related factor 2/antioxidant responsive element (Nrf2/ARE) small molecule agonists: qHTS cell viability counter screen in human keratinocytes (AID 1919968; active means well fitted curve in the direction sought with a large enough effect in the repeat runs; an effect the other way counts as inactive or inconclusive; further: nearly all actives have a fitted effect of over 55% in size; further: potency means the concentration at half of the fitted maximal effect)
Summary of the method: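 Cells of the KeratinoSens line were plated at 1,500 per well and left for 5 h before compound transfer from DMSO stocks. After a 23 h incubation (37 C, 5% CO2), CellTiter-Fluor was added. Signal was taken as fluorescence intensity 1 h later.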

[2] = Nuclear factor erythroid 2-related factor 2/antioxidant responsive element (Nrf2/ARE) small molecule agonists: luciferase reporter gene qHTS assay in human keratinocytes (AID 1919969); further: nearly all actives have a fitted effect of over 35% in size; further: potency means the concentration at half of the fitted maximal effect
[3] = molecular target: Gonadotropin-releasing hormone receptor (Homo sapiens) (UniProt P30968); test: Human gonadotropin-releasing hormone receptor (GnRHR) small molecule agonists, calcium flux assay in GnRHR-HEK293 cells (AID 1920063); further: nearly all actives have a fitted effect of over 35% in size
Summary of the method: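 Compounds dissolved in DMSO are pin-transferred onto dye-loaded GnRHR-HEK293 cells, which were seeded 18 h before at 37 C/5% CO2. Calcium signal is read as fluorescence intensity at 1 s intervals for 3 min.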

[4] = molecular target: KiSS-1 receptor (Homo sapiens) (UniProt Q969F8); test: Human kisspeptin (KISS1R) small molecule agonists, calcium flux assay in KISS1R-HEK293 cells (AID 1920064; active means well fitted curve in the direction sought with a large enough effect in the repeat runs; an effect the other way counts as inactive or inconclusive)
Summary of the method: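 Cell line: HEK293, stable human KISS1R. Dye loading 1 h at 37 C after 18 h culture. Read: kinetic fluorescence, 480/540 nm, 3 min at 1 s intervals.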

[5] = G protein-coupled receptor (GPCR) small molecule agonists, calcium flux assay: HEK293 wild type cell line counter screen (AID 1920065)
Summary of the method: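 Tox21 10K compounds, 15 concentrations each in triplicate, pin-transferred in DMSO onto dye-loaded cells; kinetic read at 480/540 nm for 3 min, 1 s intervals.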

[6] = p53 small molecule agonists, cell-based qHTS assay with rat liver microsomes (AID 1963578)
Summary of the method: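 With rat liver microsomes and NADPH present (0.5 mg/mL final each), p53RE-bla cells are treated with compound for 16 h at 37 C. LiveBLAzer detection mixture is then applied for 2 h at room temperature in the dark.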

[7] = p53 small molecule agonists, cell-based qHTS assay with rat liver microsomes: qHTS cell viability counter screen (AID 1963580); further: nearly all actives have a fitted effect of over 45% in size
Summary of the method: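 Counter screen for cytotoxicity under metabolic activation: rat liver microsomes and NADPH, 0.5 mg/mL final each, added with compounds to p53RE-bla HCT-116 cells; 16 h at 37 C, then ATP luminescence read.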

[8] = p53 small molecule agonists, cell-based qHTS assay: qHTS cell viability counter screen (AID 1963581); further: nearly all actives have a fitted effect of over 45% in size
Summary of the method: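 ATP content measured by luminescence in HCT-116 p53RE-bla cells treated 16 h at 37 C, same wells as the reporter screen.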

[9] = p53 small molecule agonists, cell-based qHTS assay (AID 1963582; active means well fitted activation curve with a large enough effect in the signal ratio in the repeat runs, not every such curve was filed as active; the % refers to the signal ratio)
Summary of the method: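 16 h compound exposure (37 C) of p53 response element–bla cells, preceded by 5 h recovery at 37 C/5% CO2; read-out via LiveBLAzer B/G FRET substrate, 2 h RT, fluorescence intensity.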

[10] = molecular target: 5-hydroxytryptamine receptor 2A (Homo sapiens) (UniProt P28223); test: 5-hydroxytryptamine receptor 2A (HTR2A) small molecule antagonists, cell-based qHTS assay (AID 1963586); further: nearly all actives have a fitted effect of over 45% in size
Summary of the method: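 CHO cells stably expressing human HTR2A were plated for 18 h at 37 C, then loaded with calcium dye for 1 h. Compounds were preincubated 5 min at room temperature before DOI (4 nM solution) was added. Kinetic fluorescence was read for 3 min.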

[11] = molecular target: 5-hydroxytryptamine receptor 2A (Homo sapiens) (UniProt P28223); test: 5-hydroxytryptamine receptor 2A (HTR2A) small molecule agonists, cell-based qHTS assay (AID 1963587); further: nearly all actives have a fitted effect of over 30% in size
Summary of the method: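 HTR2A-CHO cells, plated 18 h at 37 C/5% CO2, dye-loaded 1 h at 37 C; compounds in DMSO added by pin tool (agonist mode). Intracellular calcium flux read as kinetic fluorescence on FDSS over 2 min at 1 s intervals.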

[12] = molecular target: Muscarinic acetylcholine receptor M1 (Homo sapiens) (UniProt P11229); test: Cholinergic receptor muscarinic 1 (CHRM1) small molecule antagonists, cell-based qHTS assay (AID 1963588); further: nearly all actives have a fitted effect of over 40% in size; further: potency means the concentration at half of the fitted maximal effect
Summary of the method: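 Compounds were tested at 15 concentrations in three independent runs. Dye-loaded CHRM1-CHO cells were exposed 5 min at room temperature before stimulation by acetylcholine added at 50nM. Intracellular calcium was read kinetically on FDSS for 3 min.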

[13] = molecular target: Muscarinic acetylcholine receptor M1 (Homo sapiens) (UniProt P11229); test: Cholinergic receptor muscarinic 1 (CHRM1) small molecule agonists, cell-based qHTS assay (AID 1963589); further: nearly all actives have a fitted effect of over 35% in size
Summary of the method: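 Homogeneous fluorescence calcium flux, agonist mode. Human M1-expressing CHO cells; compound dosed at 15 concentrations, three independent runs; signal sampled every 1 sec.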

[14] = cAMP Responsive Elements (CRE) small molecule agonists, cell-based qHTS assay (AID 1963590)
Summary of the method: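 HEK 293T cells stably bearing CRE-bla were plated at 2,000 cells per well and rested 18 h. Compounds, positive controls or DMSO were added for 3 h at 37 C. LiveBLAzer B/G substrate was then loaded for 2 h at room temperature.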

[15] = cAMP Responsive Elements (CRE) small molecule antagonists, cell-based qHTS assay (AID 1963591; active means well fitted inhibition curve with a large enough effect in the signal ratio in the repeat runs, not every such curve was filed as active; the % refers to the signal ratio)
Summary of the method: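 First, CRE-bla HEK293T cells settled 18 h at 37 C. Next, compound and 0.25 uM final NKH477 were applied for 3 h. Last, LiveBLAzer B/G substrate was loaded for 2 h at room temperature.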

[16] = molecular target: Beta-2 adrenergic receptor (Homo sapiens) (UniProt P07550); test: Adrenergic beta2 receptor (ADRB2) small molecule antagonists, cell-based qHTS assay (AID 1963592); further: series mostly up to about 92 µM; nearly all actives have a fitted effect of over 50% in size
Summary of the method: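 Assay format: CHO-ADRB2 cells, 18-20hr seeding at 37C/5% CO2, then compound plus 1nM isoproterenol agonist mix for 0.5hr RT. Homogeneous time-resolved fluorescence cAMP detection after 1hr, expressed as 665/615 nm ratio.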

[17] = molecular target: Beta-2 adrenergic receptor (Homo sapiens) (UniProt P07550); test: Adrenergic beta2 receptor (ADRB2) small molecule agonists, cell-based qHTS assay (AID 1963593);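 further: CHO cells stably overexpressing human ADRB2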
Summary of the method: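 CHO cells stably over-expressing ADRB2 were plated overnight at 37C, then dosed with compounds plus a stimulation mix containing 100uM IBMX and 25uM Ro-20-1724 for 0.5hr at room temperature. cAMP was measured by HTRF competition, 1hr.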

[18] = molecular target: D(2) dopamine receptor (Homo sapiens) (UniProt P14416); test: Dopamine D2 receptor (DRD2) small molecule agonists, cell-based qHTS assay (AID 1963594); further: nearly all actives have a fitted effect of over 35% in size
Summary of the method: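 HEK293 cells stably expressing DRD2 were cultured 24 h at 37 C, then given Ro20-1724 (0.1 mM final) and compounds for 10 min at room temperature. NKH477 (200nM) was then added for 30 min. cAMP was read by HTRF.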

[19] = molecular target: D(2) dopamine receptor (Homo sapiens) (UniProt P14416); test: Dopamine D2 receptor (DRD2) small molecule antagonists, cell-based qHTS assay (AID 1963595; active means well fitted inhibition curve with a large enough effect in the signal ratio in the repeat runs, with a control signal flat; the % refers to the signal ratio; further: potency means the concentration at half of the fitted maximal effect)
Summary of the method: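 Cells were plated and grown for 24 h at 37 °C. Ro20-1724 (0.1 mM final) went in first, then compound for 10 min. NKH477 (200 nM) with quinpirole (12 nM) followed for 30 min at RT, then HTRF detection reagents for 1 h.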

[20] = p53 small molecule agonists, cell-based qHTS assay with human liver microsomes: qHTS cell viability counter screen (AID 1963579); further: nearly all actives have a fitted effect of over 45% in size; further: potency means the concentration at half of the fitted maximal effect
Summary of the method: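 In this multiplexed counter screen, the reporter plates were subsequently treated with CellTiter-Glo so that cell viability, reflected by luminescence, could be recorded for p53RE-bla cells dosed 16 h with compounds under microsomal activation (HLM and NADPH).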

Chain of Gonadotropin-releasing hormone receptor (Homo sapiens) (P30968 whole entry, looked up): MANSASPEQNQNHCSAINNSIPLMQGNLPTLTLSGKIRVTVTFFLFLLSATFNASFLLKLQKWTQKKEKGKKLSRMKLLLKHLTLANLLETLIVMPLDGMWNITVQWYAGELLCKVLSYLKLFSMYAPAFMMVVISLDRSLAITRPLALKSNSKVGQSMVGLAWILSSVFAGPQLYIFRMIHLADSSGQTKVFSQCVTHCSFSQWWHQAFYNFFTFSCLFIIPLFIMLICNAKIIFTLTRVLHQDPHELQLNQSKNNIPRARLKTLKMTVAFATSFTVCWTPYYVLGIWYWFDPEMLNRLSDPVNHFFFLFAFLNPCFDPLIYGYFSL
Chain of KiSS-1 receptor (Homo sapiens) (Q969F8 whole entry, looked up): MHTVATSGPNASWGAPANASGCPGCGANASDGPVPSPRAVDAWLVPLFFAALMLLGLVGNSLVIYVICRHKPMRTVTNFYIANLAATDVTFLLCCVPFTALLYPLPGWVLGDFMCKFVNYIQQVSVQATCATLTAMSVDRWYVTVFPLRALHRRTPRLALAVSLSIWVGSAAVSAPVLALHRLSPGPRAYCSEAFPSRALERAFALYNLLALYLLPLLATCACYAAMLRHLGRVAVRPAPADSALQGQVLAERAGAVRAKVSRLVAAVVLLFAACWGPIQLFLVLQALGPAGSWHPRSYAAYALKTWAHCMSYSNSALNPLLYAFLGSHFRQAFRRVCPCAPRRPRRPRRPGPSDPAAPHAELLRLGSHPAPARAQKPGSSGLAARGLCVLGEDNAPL
Chain of D(2) dopamine receptor (Homo sapiens) (P14416 whole entry, looked up): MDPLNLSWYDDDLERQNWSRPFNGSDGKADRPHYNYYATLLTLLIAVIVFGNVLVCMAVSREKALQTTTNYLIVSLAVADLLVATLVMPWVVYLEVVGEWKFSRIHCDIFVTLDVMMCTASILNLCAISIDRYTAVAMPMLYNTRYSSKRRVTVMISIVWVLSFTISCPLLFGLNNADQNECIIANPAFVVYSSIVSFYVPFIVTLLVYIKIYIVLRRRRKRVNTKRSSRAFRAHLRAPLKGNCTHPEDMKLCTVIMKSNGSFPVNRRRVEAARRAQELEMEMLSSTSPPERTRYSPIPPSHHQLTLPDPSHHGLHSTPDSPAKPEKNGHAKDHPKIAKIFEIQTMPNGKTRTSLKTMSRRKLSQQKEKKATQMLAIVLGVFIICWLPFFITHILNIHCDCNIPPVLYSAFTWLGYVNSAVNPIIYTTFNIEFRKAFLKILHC
Chain of Muscarinic acetylcholine receptor M1 (Homo sapiens) (P11229 whole entry, looked up): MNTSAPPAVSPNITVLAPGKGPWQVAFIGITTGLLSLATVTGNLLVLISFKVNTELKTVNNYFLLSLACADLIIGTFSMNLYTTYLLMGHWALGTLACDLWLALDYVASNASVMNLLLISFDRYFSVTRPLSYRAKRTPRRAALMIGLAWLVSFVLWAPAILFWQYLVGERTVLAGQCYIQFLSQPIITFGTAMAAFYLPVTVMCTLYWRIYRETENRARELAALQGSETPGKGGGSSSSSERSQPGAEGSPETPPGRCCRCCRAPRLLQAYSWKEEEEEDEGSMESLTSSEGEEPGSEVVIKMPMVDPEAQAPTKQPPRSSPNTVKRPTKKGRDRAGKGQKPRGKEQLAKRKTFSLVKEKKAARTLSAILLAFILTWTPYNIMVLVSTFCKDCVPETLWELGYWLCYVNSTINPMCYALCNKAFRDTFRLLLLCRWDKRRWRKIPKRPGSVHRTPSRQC
Chain of Beta-2 adrenergic receptor (Homo sapiens) (P07550 whole entry, looked up): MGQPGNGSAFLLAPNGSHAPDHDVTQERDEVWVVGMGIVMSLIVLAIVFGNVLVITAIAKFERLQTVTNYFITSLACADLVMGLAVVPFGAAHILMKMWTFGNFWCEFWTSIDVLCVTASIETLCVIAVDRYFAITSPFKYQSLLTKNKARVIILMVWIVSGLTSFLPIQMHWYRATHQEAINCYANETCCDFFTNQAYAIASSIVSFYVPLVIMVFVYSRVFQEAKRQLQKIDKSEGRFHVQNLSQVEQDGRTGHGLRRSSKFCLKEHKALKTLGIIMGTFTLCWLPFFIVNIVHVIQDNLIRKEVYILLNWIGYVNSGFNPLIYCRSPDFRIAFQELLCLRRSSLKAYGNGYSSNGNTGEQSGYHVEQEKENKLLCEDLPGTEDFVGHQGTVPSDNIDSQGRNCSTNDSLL
Chain of 5-hydroxytryptamine receptor 2A (Homo sapiens) (P28223 whole entry, looked up): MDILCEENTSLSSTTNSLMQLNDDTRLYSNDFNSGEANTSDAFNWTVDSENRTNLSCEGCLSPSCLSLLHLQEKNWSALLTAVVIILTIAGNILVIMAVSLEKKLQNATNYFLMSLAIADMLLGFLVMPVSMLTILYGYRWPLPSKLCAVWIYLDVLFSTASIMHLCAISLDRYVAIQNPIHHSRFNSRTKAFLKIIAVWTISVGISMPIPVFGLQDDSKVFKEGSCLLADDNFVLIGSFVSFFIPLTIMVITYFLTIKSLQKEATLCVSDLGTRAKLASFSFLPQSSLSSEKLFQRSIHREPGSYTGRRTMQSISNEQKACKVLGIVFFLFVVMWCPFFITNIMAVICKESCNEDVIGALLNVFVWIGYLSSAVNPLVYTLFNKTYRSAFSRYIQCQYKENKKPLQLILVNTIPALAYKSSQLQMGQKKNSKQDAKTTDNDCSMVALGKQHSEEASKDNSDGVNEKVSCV

SMILES	Potency [1]	Potency [2]	Potency [3]	Potency [4]	Potency [5]	Potency [6]	Potency [7]	Potency [8]	Potency [9]	Potency [10]	Potency [11]	Potency [12]	Potency [13]	Potency [14]	Potency [15]	Potency [16]	Potency [17]	Potency [18]	Potency [19]	Potency [20]
COc1ccc(CCC(C)=O)cc1	inactive	inactive	inactive	inactive	inactive	inactive	inactive	inactive	inactive	inactive	inactive	inactive	inactive	inactive	inactive	inactive	inactive	inactive	inactive	
NC=O	inactive	inactive	inactive	inactive	inactive		inactive	inactive		inactive	inactive	inactive	inactive	inactive	inactive	inactive		inactive	inactive	inactive
CCCCC(CC)COC(=O)CCCCC(=O)OCC(CC)CCCC (centres undefined)	inactive	inactive	inactive	inactive	inactive	inactive	inactive	inactive		inactive	inactive	inactive		inactive	inactive	inactive	inactive	inactive	inactive	inactive
CCC(C)(C)C(=O)O[C@H]1C[C@@H](C)C=C2C=C[C@H](C)[C@H](CC[C@@H]3C[C@@H](O)CC(=O)O3)[C@H]21	inactive	inactive	inactive	inactive	inactive	inactive	inactive	inactive	inactive					inactive		inactive		inactive	19.3 µM (active) and inactive	
CC(O)(P(=O)(O)O)P(=O)(O)O	inactive	inactive	inactive	inactive	inactive		inactive	inactive						inactive	inactive	inactive	inactive	inactive	inactive	inactive
CCCCCCCCCC(=O)OC	inactive	inactive	inactive	inactive	inactive		inactive	inactive		inactive	inactive	inactive	inactive	inactive	inactive	inactive	inactive	inactive	inactive	inactive
O=C(O)c1cc(C(=O)O)cc(S(=O)(=O)O)c1	inactive	inactive	inactive	inactive	inactive		inactive	inactive		inactive	inactive	inactive	inactive	inactive	inactive	inactive	inactive	inactive	inactive	inactive
COC1=CC(=O)C[C@@H](C)[C@]12Oc1c(Cl)c(OC)cc(OC)c1C2=O	inactive	inactive	inactive	inactive	inactive		inactive							inactive	inactive	inactive	inactive	inactive	inactive	inactive
CCCCCCCCCCCCCCCCO	inactive	inactive	inactive	inactive	inactive			inactive		inactive	inactive		inactive	inactive	inactive	inactive	inactive		inactive	
CC(=O)O[C@]1(C(C)=O)CC[C@H]2[C@@H]3C=C(Cl)C4=CC(=O)[C@@H]5C[C@@H]5[C@]4(C)[C@H]3CC[C@@]21C	inactive	inactive	inactive	inactive	inactive		inactive	inactive								inactive	inactive	inactive	inactive	inactive
CCO[Si](CCC#N)(OCC)OCC	inactive	inactive	inactive	inactive	inactive		inactive	inactive		inactive	inactive	inactive	inactive	inactive		inactive		inactive	inactive	
O=C(Oc1ccccc1)c1ccccc1O	inactive	inactive and 68.6 µM (active)	inactive	inactive	inactive					inactive	inactive	inactive	inactive	inactive		inactive	inactive		inactive	inactive and 40.8 µM (active)
Cn1cc[nH]c1=S	54.4 µM (active) and inactive	27.3 µM (active) and inactive	inactive	inactive	inactive									inactive	inactive	inactive	inactive	inactive	inactive	
CCCC(CCC)C(=O)O	inactive	inactive	inactive	inactive	inactive									inactive	inactive	inactive	inactive	inactive	inactive	
CCCCCCC(C)O (centres undefined)	inactive	inactive	inactive	inactive		inactive	inactive	inactive	inactive	inactive	inactive	inactive	inactive	inactive	inactive	inactive	inactive	inactive	inactive	inactive
COc1ccc(Cl)cc1C(=O)NCCc1ccc(S(=O)(=O)NC(=O)NC2CCCCC2)cc1	inactive	inactive	inactive	inactive		inactive	inactive	inactive	inactive							inactive		inactive	inactive	inactive
C1CNCCN1	inactive	inactive	inactive	inactive		inactive	inactive	inactive	inactive	inactive	inactive	4.86 µM (active) and inactive	inactive	inactive	inactive	inactive	inactive		inactive	inactive
CCCCC(CC)COC(=O)c1ccc(N(C)C)cc1 (centres undefined)	inactive	30.8 µM (active) and 54.5 µM (active) and inactive	inactive	inactive		inactive	inactive	inactive	inactive	inactive	inactive	inactive	inactive	inactive	inactive		inactive	inactive	inactive	inactive
